According to PubChem BioAssay:

Assay: inhibition of PAO1 biofilm formation – strain PAO1, LB-PBS medium, absorbance 600 nm, primary screen (AID 1176)
Conditions: P. aeruginosa PAO1 growth/biofilm, A600, 12 h; higher = more signal
Note: test concentration not given here.

z-score, inactive:
CCOC(=O)C[C@H]1[C@H](OC(=O)c2cc3ccccc3oc2=O)[C@@H](NC(=O)C2CCCCC2)c2cc(OCCCO)ccc2N1C(=O)Cc1ccc(OC)cc1 -0.234
CC(C)C(=C=CC[C@@H](O)c1cccc(OCCO)c1)CCO 0.2
C=C(COC)/C(=C/C[C@H](OC(=O)c1ccncc1)c1cccc(OCCO)c1)c1cnc2ccccc2c1 1.14
CC(C)CNC(=O)[C@@H]1c2ccccc2C(=O)N(Cc2ccccc2)[C@H]1c1ccc(CO)cc1 0.388
C=C(COC)C(=O)CC[C@@H](OC(C)=O)c1ccc(OCCO)cc1 0.98
CCCCC(=C=CC[C@H](O)c1ccc(OCCO)cc1)C[C@H](O)c1ccccn1 -0.247
CC(C)c1ccc(NN2C(C(O)C(C)C)C=CC3C(=O)N(c4ccccc4)C(=O)C32)cc1 (stereo not given) 0.711
COCCOC(=O)N1C(=O)[C@@]2(c3cc(C#CC4=CCCCC4)ccc31)[C@H](C(=O)N1CCN(c3ncccn3)CC1)[C@H]1C(=O)O[C@H](c3ccccc3)[C@H](c3ccccc3)N1[C@@H]2c1ccccc1OCCO 4.43
CC(C)C(=C=CC[C@@H](O)c1ccccc1OCCO)C[C@@H](O)c1cc(Cl)cc(Cl)c1O 0.354
COc1ccc(C(O)C2C=CC3C(=O)N(C)C(=O)C3N2Nc2ccc([N+](=O)[O-])cc2[N+](=O)[O-])cc1OCc1ccccc1 (stereo not given) -0.0067

Assay: growth modulation of vineyard yeast isolate – strain RM11-1a, OD600, basal, 24 h, primary screen (AID 1177);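 note: cultures grown under basal conditions with no added stressor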
Conditions: S. cerevisiae RM11-1a growth, OD600, 24 h; higher = more signal, called active from +8 up or from −8 down

z-score, inactive:
O=C1OCCC/C=C\[C@H]2OC34C=CCN(Cc5ccccc5)C(=O)[C@H]3N(CCCCCO)C(=O)[C@@H]4C12 (stereo not given in full) -0.581
CO[C@H]1O[C@H](CO)[C@@H](OC(=O)Nc2ccc(C(F)(F)F)cc2)[C@H](OC(=O)Nc2ccccc2-c2ccccc2)[C@H]1OC(=O)Nc1ccccc1-c1ccccc1 2.8
COCCOC(=O)N1C(=O)[C@@]2(c3cc(C#CCCO)ccc31)[C@H](C(=O)N1CCN(c3ncccn3)CC1)[C@H]1C(=O)O[C@H](c3ccccc3)[C@H](c3ccccc3)N1[C@@H]2c1ccc(O)cc1 0.135
[N-]=[N+]=NCc1ccccc1[C@H]1OC(c2ccc(OCCCO)cc2)=N[C@@]1(Cc1ccccc1)C(=O)N1CCOCC1 0.176
C=CCC(OC(C)=O)[C@@H]1[C@@H](N(Cc2ccc(-c3ccccc3)cc2)C(=O)c2ccc(C)cc2)c2cc(OCCCO)ccc2N1C(=O)c1ccc2ccccc2c1 (stereo not given in full) -1.99
CCCCC(O)C1C=CC2C(=O)N(C)C(=O)C2N1Nc1ccccc1 (stereo not given) 1.53
COCCOC(=O)N1C(=O)[C@@]2(c3cc(C#CCC(C(=O)OC)C(=O)OC)ccc31)[C@H](C(=O)N1CCCCCCC1)[C@H]1C(=O)O[C@H](c3ccccc3)[C@H](c3ccccc3)N1[C@@H]2c1ccccc1OCCO 1.62
COC(=O)[C@@]1(Cc2ccccc2)[C@H]2c3cc(C(=O)N4CCCC4)n(Cc4ccc(C(F)(F)F)nc4)c3C[C@H]2CN1C(=O)c1ccccc1 0.151
CN1C(=O)[C@]2(CCS(=O)(=O)c3ccccc3)N=C(c3ccc(OCCCO)cc3)O[C@@H]2c2ccccc21 2.34
C=CCC(OC(C)=O)[C@@H]1[C@@H](N(Cc2cccc3ccccc23)C(=O)c2cccc3ccccc23)c2cc(OCCCO)ccc2N1C(=O)Cc1ccc2ccccc2c1 (stereo not given in full) -0.0264
CCCCNC(=O)c1ccc(C#C[Si](C)(C)C)c(OC(C)=O)c1 0.846
CCOC(=O)C1=CC[C@@H](c2ccccc2Cl)N(S(=O)(=O)c2ccc(C)cc2)[C@H]1c1cccc(OC)c1 0.822
Cc1ccc(F)cc1S(=O)(=O)N[C@@H]1CCN(Cc2ccc3c(c2)OCO3)C1 0.34
C#CCN(C/C=C/c1ccccc1)[C@H](CO[Si](C)(C)C(C)(C)C)c1ccccc1 0.244
N[C@@H](Cc1ccccc1)Cn1cc(C2(O)CCCCC2)nn1 -0.507
COCCOC(=O)N1C(=O)[C@@]2(c3cc(C#CCC(C(=O)OC)C(=O)OC)ccc31)[C@H](c1ccc(OCCO)cc1)N1[C@H](c3ccccc3)[C@H](c3ccccc3)OC(=O)[C@H]1[C@@H]2C(=O)N1CCCCCCC1 2.72
COc1ccc(NC(=O)O[C@H]2[C@H](OC(=O)Nc3ccc4c(c3)OCO4)[C@H](OC(=O)Nc3ccc4c(c3)OCO4)[C@@H](OC)O[C@@H]2CO)cc1 1.88
COc1ccc(NN2C(C(O)c3cc(C(F)(F)F)cc(C(F)(F)F)c3)C=CC3C(=O)N(C4CCCCC4)C(=O)C32)cc1 (stereo not given) -0.0874
COCCOC(=O)N1C(=O)[C@@]2(c3cc(C#Cc4ccc(OC)cc4)ccc31)[C@H](C(=O)Nc1nc3ccccc3s1)[C@H]1C(=O)O[C@H](c3ccccc3)[C@H](c3ccccc3)N1[C@@H]2c1ccccc1OCCO 0.972
C=C(COC)/C(=C/C[C@H](OC(=O)c1ccncc1)c1ccc(OCCO)cc1)c1cc(C(=O)OC)ccc1OC -0.402
COc1ccc([Si](C)(C)[C@H]2[C@H](CCO)O[C@@]3(C(=O)N(Cc4ccccc4)c4ccc(N(C=O)c5ccccc5)cc43)[C@@H]2C)cc1 5.16
C=CC[C@]1(C(=O)OC)N=C(c2ccc(OCCCO)cc2)O[C@H]1c1ccccc1N=[N+]=[N-] 1.6
COc1ccccc1CN1C(=O)c2ccccc2[C@](Cc2ccccc2I)(C(=O)NCCCN(C)C)[C@@H]1c1ccc(CO)cc1 -0.133
CC1CC/C=C\[C@H]2OC34C=CCN(c5ccc(Cl)cc5)C(=O)[C@H]3N(CCCO)C(=O)[C@]4(C)C2C(=O)O1 (stereo not given in full) 0.941
CC[C@H](C)C(=O)O[C@H]1CC[C@]2(C)C3=C(CCC2C1(C)C)[C@]1(C)CC[C@H]([C@H](C)CCCC(C)C)[C@@]1(C)CC3 (stereo not given in full) 0.295
CCOC(=O)C[C@H]1[C@H](OC(=O)c2cc3ccccc3oc2=O)[C@@H](NC(=O)C2CCCCC2)c2cc(OCCCO)ccc2N1C(=O)Cc1ccc(OC)cc1 -0.0196
CC(C)C(=C=CC[C@@H](O)c1cccc(OCCO)c1)CCO 0.0632
C=C(COC)/C(=C/C[C@H](OC(=O)c1ccncc1)c1cccc(OCCO)c1)c1cnc2ccccc2c1 -0.148
CC(C)CNC(=O)[C@@H]1c2ccccc2C(=O)N(Cc2ccccc2)[C@H]1c1ccc(CO)cc1 -0.232
C=C(COC)C(=O)CC[C@@H](OC(C)=O)c1ccc(OCCO)cc1 0.423
CCCCC(=C=CC[C@H](O)c1ccc(OCCO)cc1)C[C@H](O)c1ccccn1 0.387
CC(C)c1ccc(NN2C(C(O)C(C)C)C=CC3C(=O)N(c4ccccc4)C(=O)C32)cc1 (stereo not given) 1.57
COCCOC(=O)N1C(=O)[C@@]2(c3cc(C#CC4=CCCCC4)ccc31)[C@H](C(=O)N1CCN(c3ncccn3)CC1)[C@H]1C(=O)O[C@H](c3ccccc3)[C@H](c3ccccc3)N1[C@@H]2c1ccccc1OCCO 1.64
CC(C)C(=C=CC[C@@H](O)c1ccccc1OCCO)C[C@@H](O)c1cc(Cl)cc(Cl)c1O 0.184
COc1ccc(C(O)C2C=CC3C(=O)N(C)C(=O)C3N2Nc2ccc([N+](=O)[O-])cc2[N+](=O)[O-])cc1OCc1ccccc1 (stereo not given) 0.371
